ChEMBL document CHEMBL2218924, “A broad activity screen in support of a chemogenomic map for kinase signalling research and drug discovery” (Biochem J, 2013)

What was measured:
[1] = molecular target: T1, cGMP-dependent protein kinase 1 (Homo sapiens) (UniProt Q13976); details: at 1 µM
T1 sequence (whole entry): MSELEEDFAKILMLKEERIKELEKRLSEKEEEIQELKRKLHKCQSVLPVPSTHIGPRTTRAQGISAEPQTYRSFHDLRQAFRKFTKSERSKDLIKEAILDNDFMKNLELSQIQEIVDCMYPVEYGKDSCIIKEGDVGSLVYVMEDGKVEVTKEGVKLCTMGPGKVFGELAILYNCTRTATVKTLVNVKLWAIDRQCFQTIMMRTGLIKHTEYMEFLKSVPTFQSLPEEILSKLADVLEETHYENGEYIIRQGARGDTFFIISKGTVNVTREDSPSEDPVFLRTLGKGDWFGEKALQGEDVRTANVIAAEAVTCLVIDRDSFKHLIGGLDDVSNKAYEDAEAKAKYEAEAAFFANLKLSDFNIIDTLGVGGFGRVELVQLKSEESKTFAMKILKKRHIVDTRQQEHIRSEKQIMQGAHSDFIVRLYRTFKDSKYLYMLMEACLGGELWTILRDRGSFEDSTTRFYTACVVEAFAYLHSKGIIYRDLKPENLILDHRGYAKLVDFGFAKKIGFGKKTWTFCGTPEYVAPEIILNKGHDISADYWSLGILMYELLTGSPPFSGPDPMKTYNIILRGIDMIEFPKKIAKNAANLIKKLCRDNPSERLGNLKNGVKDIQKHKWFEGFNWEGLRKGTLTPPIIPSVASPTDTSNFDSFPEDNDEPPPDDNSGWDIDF

[2] = molecular target: T1, cGMP-dependent protein kinase 1 (Homo sapiens); details: at 10 µM
[3] = molecular target: T1, cGMP-dependent protein kinase 1 (Homo sapiens); details: at 1 µM; remark: listed apart in the source
[4] = molecular target: T1, cGMP-dependent protein kinase 1 (Homo sapiens); details: at 10 µM; remark: listed apart in the source
[5] = molecular target: T2, MAP kinase-activated protein kinase 5 (Homo sapiens) (UniProt Q8IW41); details: at 1 µM
T2 sequence (whole entry): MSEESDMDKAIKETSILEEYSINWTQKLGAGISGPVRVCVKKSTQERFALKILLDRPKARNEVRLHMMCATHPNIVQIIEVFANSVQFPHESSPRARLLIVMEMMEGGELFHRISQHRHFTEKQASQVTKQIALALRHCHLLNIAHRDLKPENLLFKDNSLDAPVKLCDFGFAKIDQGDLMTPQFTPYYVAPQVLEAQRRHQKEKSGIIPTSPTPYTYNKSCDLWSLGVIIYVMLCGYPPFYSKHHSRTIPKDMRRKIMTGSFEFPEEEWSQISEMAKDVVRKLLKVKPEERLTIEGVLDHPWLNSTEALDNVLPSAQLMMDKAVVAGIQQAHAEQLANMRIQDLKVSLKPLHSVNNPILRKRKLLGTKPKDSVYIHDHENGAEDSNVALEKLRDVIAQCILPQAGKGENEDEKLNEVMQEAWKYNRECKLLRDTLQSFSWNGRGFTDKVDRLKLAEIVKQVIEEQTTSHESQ

[6] = molecular target: T2, MAP kinase-activated protein kinase 5 (Homo sapiens); details: at 10 µM
[7] = molecular target: Serine/threonine-protein kinase N2 (Homo sapiens) (UniProt Q16513); details: at 1 µM
Sequence of Serine/threonine-protein kinase N2 (Homo sapiens) (Q16513 whole entry, looked up): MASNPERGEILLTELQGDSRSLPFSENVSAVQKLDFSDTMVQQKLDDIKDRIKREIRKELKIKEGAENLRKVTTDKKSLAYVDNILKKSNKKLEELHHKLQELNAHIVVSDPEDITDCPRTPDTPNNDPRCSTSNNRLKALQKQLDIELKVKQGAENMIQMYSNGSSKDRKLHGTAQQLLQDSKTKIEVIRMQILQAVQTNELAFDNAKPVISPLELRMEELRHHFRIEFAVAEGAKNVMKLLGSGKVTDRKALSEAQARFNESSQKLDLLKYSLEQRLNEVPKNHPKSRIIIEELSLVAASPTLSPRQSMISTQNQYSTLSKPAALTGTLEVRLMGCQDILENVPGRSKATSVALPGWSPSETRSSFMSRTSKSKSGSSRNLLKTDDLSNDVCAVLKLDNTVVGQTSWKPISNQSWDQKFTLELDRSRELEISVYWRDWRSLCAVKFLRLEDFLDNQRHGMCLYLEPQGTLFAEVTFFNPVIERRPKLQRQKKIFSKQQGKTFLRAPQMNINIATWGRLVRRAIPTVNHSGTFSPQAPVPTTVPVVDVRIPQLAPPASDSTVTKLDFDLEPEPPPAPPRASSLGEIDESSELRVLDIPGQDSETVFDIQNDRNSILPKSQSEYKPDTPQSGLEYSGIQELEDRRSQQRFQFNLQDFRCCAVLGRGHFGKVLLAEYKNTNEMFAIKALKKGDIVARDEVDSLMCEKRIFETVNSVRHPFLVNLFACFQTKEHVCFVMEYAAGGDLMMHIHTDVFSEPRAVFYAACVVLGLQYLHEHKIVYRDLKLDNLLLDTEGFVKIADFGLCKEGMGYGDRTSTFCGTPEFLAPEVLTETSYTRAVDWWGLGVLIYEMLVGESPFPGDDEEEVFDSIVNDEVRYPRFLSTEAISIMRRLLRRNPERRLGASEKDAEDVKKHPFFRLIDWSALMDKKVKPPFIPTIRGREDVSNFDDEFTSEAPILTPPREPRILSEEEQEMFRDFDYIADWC

[8] = molecular target: Serine/threonine-protein kinase N2 (Homo sapiens) (UniProt Q16513); details: at 10 µM
[9] = molecular target: Tyrosine-protein kinase FRK (Homo sapiens) (UniProt P42685); details: at 1 µM
Sequence of Tyrosine-protein kinase FRK (Homo sapiens) (P42685 whole entry): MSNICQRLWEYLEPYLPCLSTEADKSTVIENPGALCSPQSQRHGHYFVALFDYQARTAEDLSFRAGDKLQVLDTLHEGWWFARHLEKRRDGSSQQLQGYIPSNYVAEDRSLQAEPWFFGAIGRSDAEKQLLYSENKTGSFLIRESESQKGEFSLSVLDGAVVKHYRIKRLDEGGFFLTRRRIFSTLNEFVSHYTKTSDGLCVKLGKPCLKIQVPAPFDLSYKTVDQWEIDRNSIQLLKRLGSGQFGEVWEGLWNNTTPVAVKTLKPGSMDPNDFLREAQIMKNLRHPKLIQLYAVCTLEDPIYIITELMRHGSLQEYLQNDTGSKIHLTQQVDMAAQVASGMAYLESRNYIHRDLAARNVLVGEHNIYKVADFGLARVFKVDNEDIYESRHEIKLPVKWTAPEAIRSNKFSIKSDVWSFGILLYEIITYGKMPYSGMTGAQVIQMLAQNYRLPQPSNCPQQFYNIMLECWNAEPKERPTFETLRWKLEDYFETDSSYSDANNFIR

[10] = molecular target: Tyrosine-protein kinase FRK (Homo sapiens) (UniProt P42685); details: at 10 µM

Structure (SMILES) | residual activity [1] [%] | residual activity [2] [%] | residual activity [3] [%] | residual activity [4] [%] | residual activity [5] [%] | residual activity [6] [%] | residual activity [7] [%] | residual activity [8] [%] | residual activity [9] [%] | residual activity [10] [%]
Cn1nc2c3c(cccc31)C(=O)c1ccccc1-2 | 86 | 95 | 100 | 6 | 76 | 44 | 95 | 77 | 87 | 64
COc1cc2ncc(-c3ccccc3)nc2cc1OC |  |  |  |  | 125 | 85 |  |  | 90 | 90
CC(=O)O/N=C1\C(=C2\C(=O)Nc3cc(Br)ccc32)Nc2ccccc21 | 101 | 112 | 102 | 76 | 105 |  | 98 | 79 | 17 | 1
COc1cccc(-c2cc(=O)c3ccccc3o2)c1N | 95 | 89 | 114 | 102 | 125 | 108 | 94 | 90 | 93 | 86
COc1ccc(OC)c2c(=S)c3ccccc3[nH]c12 | 93 | 109 | 94 | 76 | 96 | 90 | 99 | 88 | 95 | 99
Oc1ccc(Nc2nc(-c3ccc(Cl)cc3)cs2)cc1 | 100 | 99 | 113 | 111 | 115 | 69 | 110 | 107 | 104 | 118
COc1cc2ncnc(N3CCN(C(=O)Nc4ccc(Oc5ccccc5)cc4)CC3)c2cc1OC | 99 | 110 | 68 | 72 | 78 | 79 | 88 | 112 | 96 | 127
Nc1nc(Nc2ccc(S(N)(=O)=O)cc2)nn1C(=S)Nc1c(F)cccc1F |  |  |  |  | 32 | 2 | 5 | 2 | 20 | 0
O=Nc1c(-c2c(O)[nH]c3ccccc23)[nH]c2ccccc12 | 77 | 67 | 79 | 45 | 78 | 24 | 91 | 48 | 13 | 6
CCN(CC)C(=O)c1ccc(Nc2nc(OCC3CCCCC3)c3nc[nH]c3n2)cc1 |  |  |  |  |  | 12 | 66 | 12 | 78 | 38
CCC(=O)Nc1ccc2ncnc(Nc3cccc(Br)c3)c2c1 | 108 | 96 | 89 | 81 | 74 | 74 | 90 | 99 | 94 | 59
N#Cc1cnc2cnc(NCc3cccnc3)cc2c1Nc1ccc(F)c(Cl)c1 | 4 | 9 |  |  | 78 | 101 | 4 | 3 | 28 | 22
Cn1cc(/C=C2\C(=O)Nc3ccc(S(N)(=O)=O)cc32)c2ccccc21 | 103 | 101 | 77 | 54 | 62 | 54 | 58 | 23 | 74 | 35
Nc1cccc(-c2cc3c(Oc4cccc(O)c4)ncnc3[nH]2)c1 |  |  |  | 91 | 100 | 71 | 98 | 67 | 1 | 0
c1ccc(-c2n[nH]cc2-c2ccnc3ccccc23)nc1 |  |  |  |  | 73 | 90 | 89 | 103 | 84 | 25
CC(C)n1cnc2c(NCc3ccccc3)nc(NCCCO)nc21 | 89 | 101 | 95 | 83 | 115 | 115 | 110 | 99 | 88 | 80
Cc1cc(Nc2nc(-c3ccccc3)nc3ccccc23)n[nH]1 | 82 | 39 | 82 | 27 |  |  |  | 58 | 46 | 8
O=C1Nc2ccc(Br)cc2/C1=C\c1cc2c([nH]1)CCCC2 | 100 | 99 | 105 | 97 | 82 | 99 |  | 112 | 102 | 103
N#CC(C#N)=C(N)/C(C#N)=C/c1ccc(O)cc1 |  |  |  |  |  | 92 |  | 117 |  | 91
CC(=O)c1ccc(N2CCOCC2)cc1O |  |  |  |  | 77 | 109 | 100 | 109 | 109 | 99
